# Results filed as inconclusive are left out. Entries that show only a call come without a potency. Activity calls are given as the source filed them. Unless noted, the call rests on the fitted dose curve; in most records, active means well fitted curve in the direction sought with a large enough effect; inconclusive means small, poorly fitted or top-dose-only effect, or another doubt; inactive means no such curve, though single readings can be large; an effect the other way counts as inactive or inconclusive. Peptide text beside a SMILES is read from it.
# Columns and labels:
# [1] = Cytometry Cell-Based qHTS for Inhibitors of the mTORC1 Signaling Pathway in MEF cells (AID 2668); details: mTORC1 pathway readout; series mostly up to 38.3 µM;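 further: Tsc2-/- p53-/- mouse embryonic fibroblasts stably re-expressing wild-type Tsc2; percent cells positive for phospho-rpS6 Ser235/236 relative to propidium iodide stain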
# Procedure, shortened: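 Pathway inhibition in WT Tsc2-rescued Tsc2-/-, p53-/- MEFs is measured as the Alexa-488 phospho-rpS6 to propidium iodide intensity ratio after 24 hrs of compound at 37 degree Celsius. PI-stained cell number gives viability.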
# [2] = Validation screen for small molecules that induce DNA re-replication in MCF 10A normal breast cells (AID 463097); details: MCF 10A cells, DNA re-replication phenotype imaging; series mostly up to 46.1 µM; further: nearly all actives have a fitted effect of over 60% in size
# Procedure, shortened: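 DNA re-replication was detected as a rise in nuclei with elevated Hoechst fluorescence after a 48 hr compound exposure of MCF 10A cells at 37 C.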
# [3] = target: Ubiquitin carboxyl-terminal hydrolase 2 (Homo sapiens) (UniProt O75604); test: qHTS Validation Assay for Inhibitors of Ubiquitin-specific Protease USP2a Using CHOP2 as the Reporter (AID 463106); details: USP2a cleavage of CHOP2 reporter, enzymatic; series mostly up to 38.3 µM
# Procedure, shortened: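 USP2 core (10 nM final) was preincubated with compound 30 min at RT in pH 8.0 Tris/CaCl2/beta-ME/CHAPS buffer. Ub-CHOP2 and reporter substrate (25 nM final each) were then added, with fluorescence (Ex 485/Em 531) read after 60 min. Data were normalized to NEM full inhibition and fitted to concentration-response curves.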
# [4] = target: DNA polymerase III PolC-type (Bacillus subtilis (strain 168)) (UniProt P13267); test: qHTS Validation Assay for the Inhibitors of DNA Replication in Gram-Positive Bacteria (AID 485295); details: Gram-positive bacterial DNA replication assay; series mostly up to 57.1 µM;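 further: reconstituted holoenzyme with PolC plus beta clamp SSB and primase; PicoGreen fluorescence of double-stranded DNA made on primed circular M13 template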
# Procedure, shortened: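 Primed replication of single-stranded M13Gori by a four-protein B. subtilis holoenzyme is measured at room temperature. Double-stranded product is quantified by PicoGreen fluorescence after an EDTA stop; inhibition is scaled between DMSO and EDTA controls.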
# [5] = target: Tumor susceptibility gene 101 protein (Homo sapiens) (UniProt Q99816); test: qHTS Validation Assay for Iinhibitors of HIV-1 Budding by Blocking the Interaction of PTAP/TSG101 (AID 485342; calls by dose curve); details: TSG101-PTAP binding, fluorescence polarization, 4-point titration; series mostly up to 115 µM
# Procedure, shortened: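 Fluorescence anisotropy measured PTAP-Tsg101 interaction. Final concentrations were 10 uM protein domain and 50 nM labeled peptide, equilibrated 20 min at room temperature.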
# [6] = target: Beta-2 adrenergic receptor (Homo sapiens) (UniProt P07550); test: qHTS validation assay of beta-arrestin-biased ligands of beta2-adrenergic receptor (AID 485366); details: cell-based beta-arrestin recruitment to ADRB2, qHTS; series mostly up to 46.1 µM
# Procedure, shortened: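 Values derive from curve-fitted %Activity of a luminescent beta-arrestin recruitment reporter; compounds tested up to 46 microM on Tango cells for 18 hr at 37 degrees C, 5% CO2.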
# [7] = target: ATP-dependent 6-phosphofructokinase (Trypanosoma brucei brucei) (UniProt O15648); test: qHTS Validation Assay to Find Inhibitors of T. brucei phosphofructokinase (AID 485368); details: T. brucei PFK enzyme assay, qHTS 7-point titration; at 57.5 µM (top of the series)
# Procedure, shortened: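 Enzyme reaction in triethanolamine buffer pH 8.0 with 5 mM MgCl2, 0.01% Tween20 and 0.1% BSA; PFK 1.25 nM, F6P 0.5 mM, ATP 0.1 mM, 45 min RT. ADP quantified by ADP-Glo.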
# [8] = target: Thioredoxin reductase 1, cytoplasmic (Rattus norvegicus) (UniProt O89049); test: qHTS Assay for Substrates of Mammalian Selenoprotein Thioredoxin Reductase 1 (TrxR1) (AID 488772); details: purified TrxR1, NADPH consumption substrate assay; series mostly up to 57.1 µM;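 further: NADPH fluorescence in the first read after selenite addition and not the 8 min delta; a drop in NADPH fluorescence below the no-compound background marks a TrxR1 substrate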
# Procedure, shortened: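 Quantitative HTS in Tris-HCl buffer at pH 7.5 with EDTA and Tween-20, using rat TrxR1, 400 uM NADPH and 400 uM selenite (final). A fall in initial NADPH fluorescence relative to background marked substrate behaviour.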
# [9] = target: Thioredoxin reductase 1, cytoplasmic (Rattus norvegicus) (UniProt O89049); test: qHTS Assay for Inhibitors of Mammalian Selenoprotein Thioredoxin Reductase 1 (TrxR1) (AID 488773); details: purified TrxR1 enzyme activity; series mostly up to 57.1 µM;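 further: drop in NADPH fluorescence over an 8 min run after selenite addition; nearly all actives have a fitted effect of over 40% in size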
# Procedure, shortened: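 Steps: enzyme (90 nM) plus NADPH (400 uM final), 5 min at ~22 deg C; compound added, 15 min; selenite (400 uM final) added; fluorescence followed for 8 min. Concentration-response curves derived from the normalized delta values.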
# [10] = target: Flap endonuclease 1 (Homo sapiens) (UniProt P39748); test: qHTS Validation Assay for the Inhibitors of Human Flap endonuclease 1 (FEN1) (AID 488816); details: FEN1 nuclease activity, fluorogenic DNA substrate; series mostly up to 57.1 µM
# Procedure, shortened: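 Human FEN1 (10 nM) preincubated 15 min at room temperature with compounds, then flap DNA substrate added at 50 nM final. Fluorescence read at 0 and 15 min; concentration-response fitted with four-parameter Hill equation.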
# [11] = target: M-phase phosphoprotein 8 (Homo sapiens) (UniProt Q99549); test: qHTS Validation Assay for Inhibitors for MPP8 Chromodomain Interactions with Methylated Histone Tails (AID 488949); details: AlphaScreen MPP8 binding to H3K9me3 peptide; series mostly up to 114 µM;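 further: AlphaScreen signal from MPP8 chromodomain bound to biotinylated H3K9me3 peptide; top concentration of the series differs between compounds; nearly all actives have a fitted effect of over 55% in size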
# Procedure, shortened: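 Disruption of the preformed MPP8–trimethyl-H3K9 peptide complex (both 50 nM, 30 min, RT) is measured after 30 min compound exposure, using AlphaScreen proximity beads; aurintricarboxylic acid titration serves as plate control.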
# [12] = target: Methanococcus maripaludis chaperonin (MmCpn) (UniProt Q6LX38); test: High-Throughput Screening for Modulators of Cytosolic Chaperonin Activity: MmCpn Primary Screen (AID 488978); details: Purified MmCpn ATPase activity, ADP HTRF detection, 10 min; series mostly up to 76.9 µM;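 further: 50 nM MmCpn enzyme hydrolysing 30 µM ATP at 37 °C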
# Procedure, shortened: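 Measures ATPase turnover of the M. maripaludis chaperonin (50 nM final) against 30 uM ATP over 10 min at 37C, with compound added 5 min beforehand at room temperature. ADP is quantified by HTRF immunodetection.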
# [13] = target: Transient receptor potential cation channel subfamily V member 1 (Homo sapiens) (UniProt Q8NER1); test: HTS Assay for Compounds that Act as Enhancers of the Vanilloid Receptor 1 (AID 488979); details: TRPV1-expressing cells, enhancer of channel activity, stimulated with capsaicin at EC20; series mostly up to 41.7 µM
# Procedure, shortened: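 TRPV1 cells loaded with Fluo-8 calcium dye; compound added and Ca2+ signal (ex 480/em 520 nm) followed 3 min, then capsaicin at EC20 added and read 2 more min to detect enhancement.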
# [14] = target: Thyrotropin receptor (Homo sapiens) (UniProt P16473); test: qHTS Assay for Antagonists of the Thyroid Stimulating Hormone Receptor (AID 488980); details: TSHR-expressing cells, cAMP antagonist read-out; series mostly up to 57.5 µM
# Procedure, shortened: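 Cells expressing human TSHR (HEK293) are dispensed in HBSS/HEPES containing 70 uM RO 20-1724, compound is added, then TSH at EC80 (4 nM final). Antibody in lysis buffer follows, 30 minutes at room temperature before HTRF detection.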
# [15] = target: D(1A) dopamine receptor (Homo sapiens) (UniProt P21728); test: HTS Assay for Allosteric Agonists of the Human D1 Dopamine Receptor: Primary Screen for Agonists (AID 488981); details: Inducible HEK293 T-REx D1 cells, calcium-flux fluorescence, 180 s kinetic; series mostly up to 41.8 µM
# Procedure, shortened: (§1)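 Tetracycline-induced HEK293 Trex D1 cells with forced coupling to calcium, loaded with no-wash calcium dye; kinetic fluorescence read 180 s after compound addition for agonism, then a further 180 s after an EC20 dopamine challenge for potentiation.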
# [16] = target: D(1A) dopamine receptor (Homo sapiens) (UniProt P21728); test: HTS Assay for Allosteric Agonists of the Human D1 Dopamine Receptor: Primary Screen for Potentiators (AID 488982); details: HEK293 T-REx D1 inducible cells, calcium flux, kinetic fluorescence; series mostly up to 8.37 µM
# Procedure, shortened: as §1
# [17] = target: D(1A) dopamine receptor (Homo sapiens) (UniProt P21728); test: HTS Assay for Allosteric Agonists of the Human D1 Dopamine Receptor: Primary Screen for Antagonists (AID 488983); details: D1 receptor cell assay, antagonist mode, qHTS titration; series mostly up to 41.8 µM;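 further: calcium flux response to an EC80 dopamine challenge measured with no-wash dye; nearly all actives have a fitted effect of over 65% in size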
# Procedure, shortened: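 Cells are induced with tetracycline and incubated overnight at 30 C, then loaded with calcium dye for 30 to 90 minutes at room temperature. Compound addition is followed by a 180 s read, then an EC80 dopamine addition and another 180 s read.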
# [18] = Validation screen for small molecules that induce genotoxicity in human embryonic kidney (HEK293T) cells expressing luciferase-tagged ELG1 (AID 493106); details: luminescence; series mostly up to 46.1 µM
# Procedure, shortened: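 Luminescence from an ELG1-luciferase fusion serves as the read-out, rising when genetic stress elevates ELG1 protein. HEK293T reporter cells (2,000 per well) received 23 nL compound, incubated 16 hr at 37 °C, then ONE-Glo for 30 min at room temperature.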
# [19] = target: Tyrosyl-DNA phosphodiesterase 1 (Homo sapiens) (UniProt Q9NUW8); test: Confirmation Assay for Inhibitors of Tyrosyl-DNA Phosphodiesterase (TDP1) (AID 489007); details: recombinant human TDP1 enzymatic activity, dose-response; further: potency means the concentration at half of the fitted maximal effect; nearly all actives have a fitted effect of over 40% in size
# Procedure, shortened: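 Tdp1 1 nM + cpd, 15 min RT; add biotin/phosphotyrosine-FITC oligo 15 nM, 5 min RT; add AS donor/acceptor beads 10 ug/ml, 10 min RT; read AlphaScreen. No-enzyme wells = max signal.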
# Chain of D(1A) dopamine receptor (Homo sapiens) (P21728 whole entry, looked up): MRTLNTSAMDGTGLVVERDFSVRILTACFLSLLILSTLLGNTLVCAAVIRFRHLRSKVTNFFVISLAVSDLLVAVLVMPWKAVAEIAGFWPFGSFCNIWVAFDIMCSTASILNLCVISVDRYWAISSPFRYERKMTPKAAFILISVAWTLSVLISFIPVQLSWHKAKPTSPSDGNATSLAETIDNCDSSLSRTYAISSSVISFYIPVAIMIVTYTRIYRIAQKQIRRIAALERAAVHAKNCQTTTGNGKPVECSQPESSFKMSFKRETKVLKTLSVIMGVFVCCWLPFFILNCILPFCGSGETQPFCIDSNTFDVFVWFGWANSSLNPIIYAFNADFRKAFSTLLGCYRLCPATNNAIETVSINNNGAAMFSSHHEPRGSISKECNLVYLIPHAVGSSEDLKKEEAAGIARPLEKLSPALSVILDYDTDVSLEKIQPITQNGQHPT
# Chain of M-phase phosphoprotein 8 (Homo sapiens) (Q99549 whole entry, looked up): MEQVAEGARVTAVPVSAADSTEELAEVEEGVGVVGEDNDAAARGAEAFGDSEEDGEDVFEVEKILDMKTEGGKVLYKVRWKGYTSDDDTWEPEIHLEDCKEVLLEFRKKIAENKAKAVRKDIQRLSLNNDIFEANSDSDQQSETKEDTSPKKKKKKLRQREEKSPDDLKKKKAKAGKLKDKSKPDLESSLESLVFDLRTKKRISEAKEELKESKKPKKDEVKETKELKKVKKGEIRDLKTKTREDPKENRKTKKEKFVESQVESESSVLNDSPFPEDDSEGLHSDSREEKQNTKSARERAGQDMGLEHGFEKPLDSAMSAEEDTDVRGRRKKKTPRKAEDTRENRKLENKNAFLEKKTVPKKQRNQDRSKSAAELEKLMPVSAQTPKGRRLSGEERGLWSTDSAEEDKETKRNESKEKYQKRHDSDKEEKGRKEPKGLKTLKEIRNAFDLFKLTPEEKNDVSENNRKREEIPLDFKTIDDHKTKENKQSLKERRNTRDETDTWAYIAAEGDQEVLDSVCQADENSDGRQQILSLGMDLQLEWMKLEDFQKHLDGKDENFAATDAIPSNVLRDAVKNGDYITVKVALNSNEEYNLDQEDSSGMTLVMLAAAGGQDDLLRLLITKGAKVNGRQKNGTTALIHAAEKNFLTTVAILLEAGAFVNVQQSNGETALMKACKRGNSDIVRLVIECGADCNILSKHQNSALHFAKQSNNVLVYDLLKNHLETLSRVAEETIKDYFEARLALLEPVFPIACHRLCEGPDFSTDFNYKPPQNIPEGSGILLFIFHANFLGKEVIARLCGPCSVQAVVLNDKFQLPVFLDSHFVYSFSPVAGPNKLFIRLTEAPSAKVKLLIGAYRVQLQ
# Chain of Thioredoxin reductase 1, cytoplasmic (Rattus norvegicus) (O89049 whole entry, looked up): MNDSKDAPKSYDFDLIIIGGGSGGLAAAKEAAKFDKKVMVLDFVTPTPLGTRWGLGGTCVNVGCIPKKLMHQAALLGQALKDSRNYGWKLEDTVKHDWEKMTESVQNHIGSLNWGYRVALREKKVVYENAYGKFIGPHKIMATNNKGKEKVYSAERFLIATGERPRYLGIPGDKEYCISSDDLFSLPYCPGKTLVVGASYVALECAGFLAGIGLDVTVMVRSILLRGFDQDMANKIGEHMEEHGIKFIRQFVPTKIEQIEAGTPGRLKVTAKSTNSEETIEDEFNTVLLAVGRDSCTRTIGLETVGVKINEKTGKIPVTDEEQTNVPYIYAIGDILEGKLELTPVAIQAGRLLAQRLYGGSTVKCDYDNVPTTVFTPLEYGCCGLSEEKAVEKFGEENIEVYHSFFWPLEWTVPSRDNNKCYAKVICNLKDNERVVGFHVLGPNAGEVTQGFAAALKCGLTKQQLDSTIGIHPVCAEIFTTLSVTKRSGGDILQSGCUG
# Chain of Transient receptor potential cation channel subfamily V member 1 (Homo sapiens) (Q8NER1 whole entry, looked up): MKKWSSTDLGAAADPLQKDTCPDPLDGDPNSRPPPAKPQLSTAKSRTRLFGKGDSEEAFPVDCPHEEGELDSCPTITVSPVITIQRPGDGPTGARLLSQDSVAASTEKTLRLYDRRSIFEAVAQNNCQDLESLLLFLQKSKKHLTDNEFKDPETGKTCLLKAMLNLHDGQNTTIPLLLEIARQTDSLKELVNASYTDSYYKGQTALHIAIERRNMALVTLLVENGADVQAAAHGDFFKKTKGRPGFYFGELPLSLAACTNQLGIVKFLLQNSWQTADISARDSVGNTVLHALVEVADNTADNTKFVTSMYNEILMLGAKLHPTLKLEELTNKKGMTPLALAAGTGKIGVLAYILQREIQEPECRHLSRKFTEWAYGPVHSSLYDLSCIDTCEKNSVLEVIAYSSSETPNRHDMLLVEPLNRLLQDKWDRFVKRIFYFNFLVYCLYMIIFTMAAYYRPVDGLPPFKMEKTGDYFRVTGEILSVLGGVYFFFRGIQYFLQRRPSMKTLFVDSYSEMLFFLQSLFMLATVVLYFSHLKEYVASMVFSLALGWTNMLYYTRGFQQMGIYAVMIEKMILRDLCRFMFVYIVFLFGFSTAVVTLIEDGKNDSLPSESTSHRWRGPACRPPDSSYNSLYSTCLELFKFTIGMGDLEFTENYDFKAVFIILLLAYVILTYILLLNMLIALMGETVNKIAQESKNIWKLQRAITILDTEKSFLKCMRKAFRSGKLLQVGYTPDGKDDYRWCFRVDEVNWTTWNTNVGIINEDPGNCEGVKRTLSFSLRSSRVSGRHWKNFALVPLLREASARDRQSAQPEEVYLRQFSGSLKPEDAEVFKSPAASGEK
# Chain of Thyrotropin receptor (Homo sapiens) (P16473 whole entry, looked up): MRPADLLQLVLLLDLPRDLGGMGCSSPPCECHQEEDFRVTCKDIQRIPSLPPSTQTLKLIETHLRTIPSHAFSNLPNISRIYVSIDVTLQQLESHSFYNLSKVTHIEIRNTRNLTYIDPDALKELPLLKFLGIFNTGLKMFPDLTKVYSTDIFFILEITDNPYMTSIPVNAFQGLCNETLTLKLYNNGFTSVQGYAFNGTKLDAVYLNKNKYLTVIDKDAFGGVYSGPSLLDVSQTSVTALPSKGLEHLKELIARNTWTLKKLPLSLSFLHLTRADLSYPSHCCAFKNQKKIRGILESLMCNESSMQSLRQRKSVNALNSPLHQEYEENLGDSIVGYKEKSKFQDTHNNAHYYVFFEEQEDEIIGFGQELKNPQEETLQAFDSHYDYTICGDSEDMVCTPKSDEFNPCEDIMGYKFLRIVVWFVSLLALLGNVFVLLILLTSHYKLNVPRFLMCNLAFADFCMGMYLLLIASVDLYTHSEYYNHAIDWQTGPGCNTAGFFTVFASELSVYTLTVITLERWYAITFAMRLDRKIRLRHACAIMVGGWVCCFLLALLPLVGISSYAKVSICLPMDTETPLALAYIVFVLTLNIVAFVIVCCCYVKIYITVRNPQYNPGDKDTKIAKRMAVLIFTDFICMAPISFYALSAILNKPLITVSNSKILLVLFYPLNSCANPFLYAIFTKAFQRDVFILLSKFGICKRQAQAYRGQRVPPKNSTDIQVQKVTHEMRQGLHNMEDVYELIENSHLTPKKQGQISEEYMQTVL
# Chain of Tyrosyl-DNA phosphodiesterase 1 (Homo sapiens) (Q9NUW8 whole entry, looked up): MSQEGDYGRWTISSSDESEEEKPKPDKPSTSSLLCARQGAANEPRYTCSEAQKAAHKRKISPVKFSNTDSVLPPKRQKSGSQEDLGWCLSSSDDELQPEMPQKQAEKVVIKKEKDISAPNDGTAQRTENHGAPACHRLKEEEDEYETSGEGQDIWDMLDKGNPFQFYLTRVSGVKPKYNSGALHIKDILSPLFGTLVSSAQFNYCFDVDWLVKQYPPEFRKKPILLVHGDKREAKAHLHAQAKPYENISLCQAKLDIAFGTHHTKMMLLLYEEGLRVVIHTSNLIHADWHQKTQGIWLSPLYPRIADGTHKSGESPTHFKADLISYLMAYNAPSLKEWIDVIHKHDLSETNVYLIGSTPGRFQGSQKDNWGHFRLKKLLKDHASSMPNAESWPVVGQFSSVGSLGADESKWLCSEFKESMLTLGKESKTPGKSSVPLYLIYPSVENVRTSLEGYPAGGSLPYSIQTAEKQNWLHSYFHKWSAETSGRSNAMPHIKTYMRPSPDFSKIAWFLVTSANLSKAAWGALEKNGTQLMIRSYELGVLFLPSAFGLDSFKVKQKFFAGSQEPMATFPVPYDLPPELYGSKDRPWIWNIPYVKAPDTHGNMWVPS
# Chain of Tumor susceptibility gene 101 protein (Homo sapiens) (Q99816 whole entry, looked up, the tested form may be a part): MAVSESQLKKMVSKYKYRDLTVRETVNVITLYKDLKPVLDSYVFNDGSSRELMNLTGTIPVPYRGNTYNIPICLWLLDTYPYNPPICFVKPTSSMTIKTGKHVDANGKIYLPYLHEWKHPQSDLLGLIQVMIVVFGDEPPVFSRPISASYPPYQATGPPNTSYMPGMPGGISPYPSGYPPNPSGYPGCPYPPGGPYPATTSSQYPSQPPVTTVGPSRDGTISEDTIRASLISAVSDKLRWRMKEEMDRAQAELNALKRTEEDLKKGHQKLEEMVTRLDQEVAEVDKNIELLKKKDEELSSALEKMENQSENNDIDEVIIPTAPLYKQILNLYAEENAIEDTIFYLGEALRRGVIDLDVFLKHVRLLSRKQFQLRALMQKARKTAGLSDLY
# Chain of ATP-dependent 6-phosphofructokinase (Trypanosoma brucei brucei) (O15648 whole entry, looked up): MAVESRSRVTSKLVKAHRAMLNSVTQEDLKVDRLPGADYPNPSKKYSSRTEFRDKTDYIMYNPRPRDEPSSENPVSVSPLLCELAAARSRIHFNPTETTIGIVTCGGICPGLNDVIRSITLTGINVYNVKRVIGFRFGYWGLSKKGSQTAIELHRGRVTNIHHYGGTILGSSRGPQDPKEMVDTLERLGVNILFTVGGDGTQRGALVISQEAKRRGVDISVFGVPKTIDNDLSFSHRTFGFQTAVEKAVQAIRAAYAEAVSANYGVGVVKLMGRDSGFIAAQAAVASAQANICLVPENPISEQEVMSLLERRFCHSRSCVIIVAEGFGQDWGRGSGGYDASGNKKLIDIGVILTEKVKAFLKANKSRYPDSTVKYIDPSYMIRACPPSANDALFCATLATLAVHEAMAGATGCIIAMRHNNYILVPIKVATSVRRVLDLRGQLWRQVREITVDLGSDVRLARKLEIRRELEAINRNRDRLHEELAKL
smiles,measurement,setting,value
CN1Cc2c(N)cccc2C(c2ccccc2)C1 (centres undefined),outcome,[1],inactive
same,outcome,[2],inactive
same,outcome,[3],inactive
same,outcome,[4],inactive
same,outcome,[5],inactive
same,outcome,[6],inactive
same,outcome,[7],inactive
same,outcome,[8],inactive
same,outcome,[9],inactive
same,outcome,[10],inactive
same,outcome,[11],inactive
same,outcome,[12],inactive
same,outcome,[13],inactive
same,outcome,[14],inactive
same,outcome,[15],inactive
same,outcome,[16],inactive
same,outcome,[17],inactive
same,outcome,[18],inactive
CC[N+](C)(C)Cc1ccccc1Br,outcome,[2],inactive
same,outcome,[11],inactive
same,outcome,[13],inactive
same,outcome,[14],inactive
O=C(O)c1cc(O)c2c(c1)[O][Bi][O]2,Potency,[19],15.8 µM (active)
CC(=O)N[C@@H](CC(=O)O)C(=O)N[C@@H](CCC(=O)O)C(=O)O (Ac-Asp-Glu-OH),Potency,[19],25.1 µM (active)

# Source: PubChem BioAssay (NCATS)
